Laboratory results reported in PubChem BioAssay AID1159580 (chemical genetic matrix, 2015).
Out of some 5,500 compounds screened, about 2,000 (36%) were called active. Roughly 18% stayed inconclusive and do not appear here. Cut-off read from the data, not from the text of the source: active = normalized growth mostly below about 0.91 (no sharp cut-off); inconclusive = no clear call, values can overlap the other calls; inactive = mostly above about 0.92. The list shows a part of the results.

Test: chemical genetic growth profiling, strain panel (AID 1159580);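 note: tested at 20 µM; growth read once vehicle control cultures reached saturation at 30 °C; 1 = growth at the plate median or of vehicle wells; lower values mean less growth of the strain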
Conditions: growth OD

Measured: normalized growth

CC1C[C@H]2CC(=O)[C@H]3CCCN4CCC[C@H]2[C@]34C1 (stereo partly specified)
inactive: S. cerevisiae deletion strains, locus YAL021C, strain ccr4, stronger effect = lower value 1.01 | S. cerevisiae deletion strains, locus YAL026C, strain drs2, stronger effect = lower value 1.01 | S. cerevisiae deletion strains, locus YAL030W, strain snc1, stronger effect = lower value 1 | S. cerevisiae deletion strains, locus YBL061C, strain skt5, stronger effect = lower value 1.01 | S. cerevisiae deletion strains, locus YBR009C, strain hhf1, stronger effect = lower value 1 | S. cerevisiae deletion strains, locus YBR021W, strain FUR4, stronger effect = lower value 0.996 | S. cerevisiae deletion strains, locus YBR023C, strain chs3, stronger effect = lower value 1.02 | S. cerevisiae deletion strains, locus YBR171W, strain sec66, stronger effect = lower value 0.996 | S. cerevisiae deletion strains, locus YBR229C, strain ROT2, stronger effect = lower value 1 | S. cerevisiae deletion strains, locus YBR231C, strain swc5, stronger effect = lower value 0.993 | S. cerevisiae deletion strains, locus YBR279W, strain paf1, stronger effect = lower value 1.02 | S. cerevisiae deletion strains, locus YCL011C, strain gbp2, stronger effect = lower value 1.02 | S. cerevisiae deletion strains, locus YCL016C, strain dcc1, stronger effect = lower value 1.02 | S. cerevisiae deletion strains, locus YCL029C, strain bik1, stronger effect = lower value 1.02 | S. cerevisiae deletion strains, locus YCL061C, strain MRC1, stronger effect = lower value 1.01 | S. cerevisiae deletion strains, locus YCL069W, strain vba3, stronger effect = lower value 1.01 | S. cerevisiae deletion strains, locus YCR088W, strain abp1, stronger effect = lower value 1.01 | S. cerevisiae deletion strains, locus YDL005C, strain med2, stronger effect = lower value 1.01 | S. cerevisiae deletion strains, locus YDL035C, strain GPR1, stronger effect = lower value 1.03 | S. cerevisiae deletion strains, locus YDL040C, strain nat1, stronger effect = lower value 1.01 | S. cerevisiae deletion strains, locus YDL074C, strain BRE1, stronger effect = lower value 1.03 | S. cerevisiae deletion strains, locus YDL101C, strain DUN1, stronger effect = lower value 1.02 | S. cerevisiae deletion strains, locus YDL134C, strain PPH21, stronger effect = lower value 1.01 | S. cerevisiae deletion strains, locus YDL185W, strain tfp1, stronger effect = lower value 1.02 | S. cerevisiae deletion strains, locus YDL192W, strain arf1, stronger effect = lower value 1.02 | S. cerevisiae deletion strains, locus YDR001C, strain nth1, stronger effect = lower value 1.01 | S. cerevisiae deletion strains, locus YDR069C, strain doa4, stronger effect = lower value 1.02 | S. cerevisiae deletion strains, locus YDR101C, strain arx1, stronger effect = lower value 1.03 | S. cerevisiae deletion strains, locus YDR137W, strain rgp1, stronger effect = lower value 1.03 | S. cerevisiae deletion strains, locus YDR150W, strain NUM1, stronger effect = lower value 1 | S. cerevisiae deletion strains, locus YDR159W, strain sac3, stronger effect = lower value 1 | S. cerevisiae deletion strains, locus YDR162C, strain NBP2, stronger effect = lower value 1.03 | S. cerevisiae deletion strains, locus YDR195W, strain ref2 0.993 | S. cerevisiae deletion strains, locus YDR297W, strain sur2, stronger effect = lower value 1 | S. cerevisiae deletion strains, locus YDR318W, strain mcm21, stronger effect = lower value 1.02 | S. cerevisiae deletion strains, locus YDR334W, strain swr1, stronger effect = lower value 1 | S. cerevisiae deletion strains, locus YDR335W, strain msn5, stronger effect = lower value 1.01 | S. cerevisiae deletion strains, locus YDR388W, stronger effect = lower value 1.01 | S. cerevisiae deletion strains, locus YDR392W, strain spt3, stronger effect = lower value 0.954 | S. cerevisiae deletion strains, locus YDR502C, strain sam2, stronger effect = lower value 1.01 | S. cerevisiae deletion strains, locus YEL003W, strain gim4, stronger effect = lower value 1.01 | S. cerevisiae deletion strains, locus YEL037C, strain rad23, stronger effect = lower value 1.01 | S. cerevisiae deletion strains, locus YEL061C, strain CIN8 (second series), stronger effect = lower value 1.01 | S. cerevisiae deletion strains, locus YEL061C, strain CIN8, stronger effect = lower value 1.01 | S. cerevisiae deletion strains, locus YER015W, strain faa2, stronger effect = lower value 1.02 | S. cerevisiae deletion strains, locus YER016W, strain bim1, stronger effect = lower value 1.01 | S. cerevisiae deletion strains, locus YER110C, stronger effect = lower value 1.02 | S. cerevisiae deletion strains, locus YER111C, strain swi4, stronger effect = lower value 1 | S. cerevisiae deletion strains, locus YER155C, strain BEM2 (second series), stronger effect = lower value 1.04 | S. cerevisiae deletion strains, locus YER155C, strain BEM2, stronger effect = lower value 0.989 | S. cerevisiae deletion strains, locus YER167W, strain BCK2, stronger effect = lower value 1.01 | S. cerevisiae deletion strains, locus YFR010W, strain ubp6, stronger effect = lower value 1.01 | S. cerevisiae deletion strains, locus YGL078C, strain dbp3, stronger effect = lower value 1.01 | S. cerevisiae deletion strains, locus YGL086W, strain mad1, stronger effect = lower value 1.02 | S. cerevisiae deletion strains, locus YGL167C, strain pmr1, stronger effect = lower value 1.01 | S. cerevisiae deletion strains, locus YGL173C, strain kem1, stronger effect = lower value 1.01 | S. cerevisiae deletion strains, locus YGL227W, strain vid30, stronger effect = lower value 1.01 | S. cerevisiae deletion strains, locus YGL240W, strain doc1, stronger effect = lower value 0.996 | S. cerevisiae deletion strains, locus YGL248W, strain PDE1, stronger effect = lower value 1.01 | S. cerevisiae deletion strains, locus YGL253W, strain hxk2, stronger effect = lower value 1 | S. cerevisiae deletion strains, locus YGR135W, strain pre9, stronger effect = lower value 1.01 | S. cerevisiae deletion strains, locus YGR252W, strain gcn5, stronger effect = lower value 0.999 | S. cerevisiae deletion strains, locus YHR013C, strain ard1, stronger effect = lower value 1.02 | S. cerevisiae deletion strains, locus YHR027C, strain rpn1, stronger effect = lower value 1 | S. cerevisiae deletion strains, locus YHR030C, strain SLT2, stronger effect = lower value 1 | S. cerevisiae deletion strains, locus YHR079C, strain IRE1 (second series), stronger effect = lower value 1.01 | S. cerevisiae deletion strains, locus YHR094C, strain hxt1, stronger effect = lower value 1.02 | S. cerevisiae deletion strains, locus YHR129C, strain ARP1, stronger effect = lower value 1.01 | S. cerevisiae deletion strains, locus YHR142W, strain chs7, stronger effect = lower value 1.02 | S. cerevisiae deletion strains, locus YHR200W, strain rpn10, stronger effect = lower value 1.02 | S. cerevisiae deletion strains, locus YIL066C, strain RNR3, stronger effect = lower value 1.01 | S. cerevisiae deletion strains, locus YIL073C, strain SPO22, stronger effect = lower value 1.06 | S. cerevisiae deletion strains, locus YIL125W, strain kgd1, stronger effect = lower value 1.02 | S. cerevisiae deletion strains, locus YIR030C, strain dcg1, stronger effect = lower value 1.02 | S. cerevisiae deletion strains, locus YJL092W, strain hpr5, stronger effect = lower value 1.01 | S. cerevisiae deletion strains, locus YJL095W, strain BCK1 (second series), stronger effect = lower value 1.01 | S. cerevisiae deletion strains, locus YJL095W, strain BCK1, stronger effect = lower value 1.04 | S. cerevisiae deletion strains, locus YJL115W, strain asf1, stronger effect = lower value 1.01 | S. cerevisiae deletion strains, locus YJL129C, strain trk1, stronger effect = lower value 1.02 | S. cerevisiae deletion strains, locus YJL134W, strain LCB3, stronger effect = lower value 0.994 | S. cerevisiae deletion strains, locus YJL154C, strain vps35, stronger effect = lower value 1.02 | S. cerevisiae deletion strains, locus YJL164C, strain tpk1, stronger effect = lower value 1.01 | S. cerevisiae deletion strains, locus YJL166W, strain qcr8, stronger effect = lower value 1.01 | S. cerevisiae deletion strains, locus YJL168C, strain set2, stronger effect = lower value 1.01 | S. cerevisiae deletion strains, locus YJL187C, strain SWE1 (second series), stronger effect = lower value 1.03 | S. cerevisiae deletion strains, locus YJL187C, strain SWE1, stronger effect = lower value 1 | S. cerevisiae deletion strains, locus YJR043C, strain POL32, stronger effect = lower value 1 | S. cerevisiae deletion strains, locus YKL009W, strain mrt4, stronger effect = lower value 1.03 | S. cerevisiae deletion strains, locus YKL068W, stronger effect = lower value 1.01 | S. cerevisiae deletion strains, locus YKL085W, strain MDH1 (second series), stronger effect = lower value 1 | S. cerevisiae deletion strains, locus YKL085W, strain MDH1, stronger effect = lower value 1 | S. cerevisiae deletion strains, locus YKL160W, strain elf1, stronger effect = lower value 1.02 | S. cerevisiae deletion strains, locus YKL190W, strain CNB1, stronger effect = lower value 0.989 | S. cerevisiae deletion strains, locus YKR001C, strain vps1, stronger effect = lower value 1.02 | S. cerevisiae deletion strains, locus YKR026C, strain gcn3, stronger effect = lower value 1.01 | S. cerevisiae deletion strains, locus YKR091W, strain srl3, stronger effect = lower value 1.02 | S. cerevisiae deletion strains, locus YLL001W, strain dnm1, stronger effect = lower value 1.01 | S. cerevisiae deletion strains, locus YLL026W, stronger effect = lower value 1 | S. cerevisiae deletion strains, locus YLL041C, strain sdh2, stronger effect = lower value 1.01 | S. cerevisiae deletion strains, locus YLR027C, strain aat2, stronger effect = lower value 1.01 | S. cerevisiae deletion strains, locus YLR039C, strain RIC1, stronger effect = lower value 1.04 | S. cerevisiae deletion strains, locus YLR058C, strain SHM2, stronger effect = lower value 1.02 | S. cerevisiae deletion strains, locus YLR102C, strain apc9, stronger effect = lower value 1.02 | S. cerevisiae deletion strains, locus YLR221C, strain rsa3, stronger effect = lower value 1.02 | S. cerevisiae deletion strains, locus YLR258W, strain gsy2, stronger effect = lower value 1.03 | S. cerevisiae deletion strains, locus YLR262C, strain YPT6 (second series), stronger effect = lower value 1.01 | S. cerevisiae deletion strains, locus YLR262C, strain YPT6, stronger effect = lower value 1.12 | S. cerevisiae deletion strains, locus YLR268W, strain sec22, stronger effect = lower value 1.04 | S. cerevisiae deletion strains, locus YLR320W, strain mms22, stronger effect = lower value 1.02 | S. cerevisiae deletion strains, locus YLR330W, strain CHS5, stronger effect = lower value 1 | S. cerevisiae deletion strains, locus YLR342W, strain FKS1 (second series), stronger effect = lower value 0.993 | S. cerevisiae deletion strains, locus YLR342W, strain FKS1, stronger effect = lower value 1.02 | S. cerevisiae deletion strains, locus YLR357W, strain rsc2, stronger effect = lower value 0.995 | S. cerevisiae deletion strains, locus YLR370C, strain arc18, stronger effect = lower value 1.02 | S. cerevisiae deletion strains, locus YLR371W, strain rom2, stronger effect = lower value 1.02 | S. cerevisiae deletion strains, locus YLR384C, strain iki3, stronger effect = lower value 1.02 | S. cerevisiae deletion strains, locus YLR418C, strain cdc73, stronger effect = lower value 1.02 | S. cerevisiae deletion strains, locus YML016C, strain PPZ1, stronger effect = lower value 1.01 | S. cerevisiae deletion strains, locus YML032C, strain rad52, stronger effect = lower value 1.01 | S. cerevisiae deletion strains, locus YML120C, strain ndi1, stronger effect = lower value 1.01 | S. cerevisiae deletion strains, locus YML124C, strain tub3, stronger effect = lower value 1.01 | S. cerevisiae deletion strains, locus YMR058W, strain fet3, stronger effect = lower value 1.01 | S. cerevisiae deletion strains, locus YMR078C, strain ctf18, stronger effect = lower value 1.03 | S. cerevisiae deletion strains, locus YMR125W, strain sto1, stronger effect = lower value 1.01 | S. cerevisiae deletion strains, locus YMR129W, stronger effect = lower value 1.01 | S. cerevisiae deletion strains, locus YMR205C, strain PFK2, stronger effect = lower value 1.02 | S. cerevisiae deletion strains, locus YMR223W, strain ubp8, stronger effect = lower value 1.02 | S. cerevisiae deletion strains, locus YMR231W, strain pep5, stronger effect = lower value 1 | S. cerevisiae deletion strains, locus YMR307W, strain GAS1, stronger effect = lower value 1.01 | S. cerevisiae deletion strains, locus YNL067W, strain RPL9B, stronger effect = lower value 1.03 | S. cerevisiae deletion strains, locus YNL071W, strain lat1, stronger effect = lower value 1.02 | S. cerevisiae deletion strains, locus YNL128W, strain TEP1, stronger effect = lower value 1.03 | S. cerevisiae deletion strains, locus YNL153C, strain GIM3, stronger effect = lower value 1.01 | S. cerevisiae deletion strains, locus YNL209W, strain ssb2, stronger effect = lower value 1.01 | S. cerevisiae deletion strains, locus YNL233W, strain BNI4, stronger effect = lower value 1.03 | S. cerevisiae deletion strains, locus YNL248C, strain rpa49, stronger effect = lower value 0.998 | S. cerevisiae deletion strains, locus YNL250W, strain rad50, stronger effect = lower value 1.05 | S. cerevisiae deletion strains, locus YNL271C, strain bni1, stronger effect = lower value 1.03 | S. cerevisiae deletion strains, locus YNL298W, strain CLA4, stronger effect = lower value 1.01 | S. cerevisiae deletion strains, locus YNL307C, strain MCK1, stronger effect = lower value 1.04 | S. cerevisiae deletion strains, locus YNL322C, strain KRE1 (second series), stronger effect = lower value 1 | S. cerevisiae deletion strains, locus YNL322C, strain KRE1, stronger effect = lower value 1 | S. cerevisiae deletion strains, locus YNR049C, strain mso1, stronger effect = lower value 1.03 | S. cerevisiae deletion strains, locus YNR052C, strain pop2, stronger effect = lower value 1.02 | S. cerevisiae deletion strains, locus YOL012C, strain htz1 1.55 | S. cerevisiae deletion strains, locus YOL147C, strain pex11, stronger effect = lower value 1.02 | S. cerevisiae deletion strains, locus YOR001W, strain rrp6, stronger effect = lower value 1.02 | S. cerevisiae deletion strains, locus YOR061W, strain CKA2, stronger effect = lower value 1.01 | S. cerevisiae deletion strains, locus YOR069W, strain VPS5, stronger effect = lower value 1.01 | S. cerevisiae deletion strains, locus YOR070C, strain gyp1, stronger effect = lower value 1.03 | S. cerevisiae deletion strains, locus YOR080W, strain dia2, stronger effect = lower value 1 | S. cerevisiae deletion strains, locus YOR083W, strain WHI5, stronger effect = lower value 1.02 | S. cerevisiae deletion strains, locus YOR106W, strain vam3, stronger effect = lower value 1.02 | S. cerevisiae deletion strains, locus YOR136W, strain idh2, stronger effect = lower value 1.03 | S. cerevisiae deletion strains, locus YOR144C, strain elg1, stronger effect = lower value 1 | S. cerevisiae deletion strains, locus YOR184W, strain ser1, stronger effect = lower value 1.01 | S. cerevisiae deletion strains, locus YOR265W, strain rbl2, stronger effect = lower value 1 | S. cerevisiae deletion strains, locus YOR270C, strain vph1, stronger effect = lower value 1.05 | S. cerevisiae deletion strains, locus YOR290C, strain snf2, stronger effect = lower value 1.01 | S. cerevisiae deletion strains, locus YOR316C, strain cot1, stronger effect = lower value 1.02 | S. cerevisiae deletion strains, locus YPL051W, strain arl3, stronger effect = lower value 1 | S. cerevisiae deletion strains, locus YPL055C, strain LGE1, stronger effect = lower value 1.03 | S. cerevisiae deletion strains, locus YPL078C, strain atp4, stronger effect = lower value 1.01 | S. cerevisiae deletion strains, locus YPL106C, strain sse1, stronger effect = lower value 0.997 | S. cerevisiae deletion strains, locus YPL240C, strain hsp82, stronger effect = lower value 0.998 | S. cerevisiae deletion strains, locus YPR119W, strain clb2, stronger effect = lower value 1.02 | S. cerevisiae deletion strains, locus YPR141C, strain kar3, stronger effect = lower value 1.02 | S. cerevisiae deletion strains, locus YPR163C, strain tif3, stronger effect = lower value 1.02 | S. cerevisiae deletion strains, locus YPR167C, strain met16, stronger effect = lower value 1.02 | S. cerevisiae deletion strains, strain wtn01, stronger effect = lower value 1.02 | S. cerevisiae strains, strain wild type, stronger effect = lower value 1.01
